Shown are actives, neighbours in structure and some others; about 2.6% of the full set was active somewhere.
BRCA1 expr act: activators of BRCA1 expression. MCF7-BRCA1-FFLuc reporter, luminescence, 48 h; response scale: scaled: vehicle 0%, 10 µM genistein 100%. Potency, µM (top dose mostly 46.1 µM), for the others: top-dose activation, hits mostly activators. hit rate 1.1% among 380,000; also: nearly all actives have a fitted effect of over 80% in size
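Cells: MCF7-BRCA1-FFLuc, 2000/well. Exposure: 48 h, 37 °C, 5% CO2. Read: luminescence, 15 min post-substrate. Controls: genistein 10 microM (maximal activation), DMSO (neutral).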
GLP-1R inv ag: acts as inverse agonist at human GLP-1 receptor; P43220; HEK293 GLP-1R CRE-luciferase, luminescence, 24 h; GLP-1R form is constitutively active; Potency, µM (titrated, usually from 38.3 µM), for inactives: at the top dose activity change, negative = inhibition, hits mostly inhibitors; hit rate 1.6% among 410,000; also: % is scaled to controls: 0 for no effect and ±100 for the full control effect; nearly all actives have a fitted effect of over 55% in size
Target sequence (P43220 whole entry, looked up): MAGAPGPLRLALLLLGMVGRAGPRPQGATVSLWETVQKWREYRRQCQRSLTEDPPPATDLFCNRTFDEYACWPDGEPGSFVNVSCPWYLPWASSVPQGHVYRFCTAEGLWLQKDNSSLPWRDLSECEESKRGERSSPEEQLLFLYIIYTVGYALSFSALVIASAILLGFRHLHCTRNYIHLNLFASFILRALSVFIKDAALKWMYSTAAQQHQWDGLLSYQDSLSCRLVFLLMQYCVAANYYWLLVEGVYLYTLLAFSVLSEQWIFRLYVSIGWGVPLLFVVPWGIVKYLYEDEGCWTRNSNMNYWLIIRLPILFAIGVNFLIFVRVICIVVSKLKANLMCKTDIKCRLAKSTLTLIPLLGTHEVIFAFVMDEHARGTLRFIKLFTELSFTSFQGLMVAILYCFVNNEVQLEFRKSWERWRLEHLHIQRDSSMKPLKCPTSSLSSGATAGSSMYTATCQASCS
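Inverse agonism was detected as reduced cAMP-driven luciferase luminescence after 24 h compound treatment. The cells were HEK293 clones expressing constitutively active human GLP-1R with the reporter. Reporter-only and GPR119 cell lines served as counterscreen controls.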
HEK293 tox: cytotoxic in the GLP-1 receptor inverse agonist counter-screen; HEK293 cAMP-luciferase reporter cells, luminescence, 24 h; Potency, µM (series often up to 38.3 µM), without a hit: at the highest dose activity change, negative = inhibition, actives largely listed as inhibitors; hit rate 0.13% among 410,000; AID 624418;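 also: loss of luciferase light is scored as toxicity; % is scaled to controls: 0 for no effect and ±100 for the full control effect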
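Compound-treated cells are incubated 24 hr at 37 deg C under 5% CO2 after a 12 hour attachment period, then luciferase detection reagent is added and luminescence is measured following 12 min at room temperature; lowered signal indicates toxicity.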
GLP1R ag: agonists of human GLP-1 receptor | P43220 | HEK293 GLP-1R CRE-luciferase, luminescence, 4-6 h; cells express a hypersensitive GLP-1R form | Potency, µM (highest dose often 45.6 µM), for the others: at the highest dose activation, actives largely listed as activators | hit rate 0.007% among 380,000 | AID 624172; also: % of control where 0% means no effect
* = called active by the depositor; ? = inconclusive; / = no result given. Calls follow the shape of the dose curve; as a rule, active = well fitted curve in the direction sought with a large enough effect; inconclusive = small, poorly fitted or top-dose-only effect, or another doubt; inactive = no such curve, though single readings can be large; an effect the other way counts as inactive or inconclusive. Potency is read from the fitted curve at half-maximal effect.

SMILES	BRCA1 expr act	GLP-1R inv ag	HEK293 tox	GLP1R ag
Cc1ccc(S(=O)(=O)/C=C2\OCc3ccccc32)cc1	/	26%	6%	/
CCCN1CCC(=O)N(CCOc2ccccc2)CC1	30%	9%	4%	-3%
O=C(NCCc1c[nH]c2ccccc12)C1CCC(=O)N(CCc2cccc(F)c2)C1 (stereo not drawn)	-11%	-16%	-2%	-3%
Cc1ccc(C(=O)NCCNc2ccc([N+](=O)[O-])cc2C(F)(F)F)cc1	-32%	10µM*	?	2%
CCOC(=O)c1ccccc1NC(=O)c1sc2nc3n(c(=O)c2c1C)CCCC3	/	23%	-11%	/
COc1cc(NC(=O)CCN2CCN(C/C=C/c3ccccc3)CC2)cc(OC)c1	-37%	10µM*	-19%	14%
Cc1ccc2cc3c(NS(=O)(=O)c4cccc5nonc45)nn(CC(C)C)c3nc2c1	0%	10µM*	-24%	-3%
COc1cccc(CNC(=O)c2oc3c(c2C)-c2nn(Cc4cccc(Cl)c4)cc2CC3)c1OC	/	?	1%	/
O=C(c1ccccc1)c1c[nH]c(C(=O)NNc2ccccc2)c1	1%	2.5µM*	12%	6%
COc1cccc(NC(CNS(=O)(=O)c2ccc(C)cc2)c2ccccc2)c1 (stereo not drawn)	/	10µM*	-7%	/
Oc1cc(O)c(/C=C/c2ccnc3ccccc23)c(O)c1	9%	/	/	/
OCCCn1c(CCCNc2nc(-c3cccc(Br)c3)cs2)nc2cc(Cl)c(N3CCCCC3)cc21	-40%	10µM*	3%	-10%
CCCCCCN1C[C@H](O)[C@@H](n2cc(-c3ccc(F)cc3)nn2)C[C@@H]1c1ccccc1	-38%	5µM*	-18%	-1%
C#Cc1ccc(C(=O)Nc2ccc(N3CCC(C)CC3)c(C(N)=O)c2)cc1	-15%	8.9µM*	-13%	9%
O=c1cc(-c2ccccc2F)oc2ccccc12	13µM*	-8%	-15%	?
C=C[C@@H]1c2ccccc2N(S(=O)(=O)c2ccc(C)cc2)[C@H](c2ccccc2)C1(C#N)C#N	-27%	3.5µM*	-9%	-1%
COc1cccc(C(=O)CC2(O)C(=O)Nc3ccc(Cl)cc32)c1 (stereo not drawn)	/	-5%	0%	/
COc1nc(NCc2ccco2)nc(NC2CCCCC2)n1	?	?	-1%	27%
Fc1cccc(Cc2c(-c3ccco3)nc3ccc(Br)cn23)c1	-17%	?	-6%	-5%
COC(=O)c1sc(-c2cccs2)cc1N	13µM*	35%	-3%	11%
Cc1nc(NC(=O)c2cc3ccccc3o2)sc1C	-39%	?	-3%	-4%
COc1cccc(C(=O)Nc2ccc(C(=O)O)cc2)c1	10%	15%	10%	1%
CCc1cccc(NC(=O)CCS(=O)(=O)c2cc3c4c(c2)CCN4C(=O)CC3)c1	0%	-5%	3%	/
Cc1ccc(S(=O)(=O)NCC(=O)NCC(=O)NCCc2ccc(Cl)cc2)cc1C	-21%	-32%	-10%	5%
CC(C)(C)c1nnc(NC(=O)c2ccc3c(c2)OCO3)s1	?	16%	1%	7%
SMILES	BRCA1 expr act	GLP-1R inv ag	HEK293 tox	GLP1R ag
CCOC(=O)c1[nH]c(C)c(CCC(=O)NCc2ccc(C)cc2)c1C	/	-3%	2%	/
CC(C)(C)Cc1nc2ccccc2n1CCc1ccccc1	-22%	5µM*	-4%	5%
O=S(=O)(c1ccc(Cl)cc1)N1CCOCC1	3%	/	/	/
CC[n+]1c(-c2ccc(C)cc2)csc1Nc1c(C)n(C)n(-c2ccccc2)c1=O	-24%	8.9µM*	-18%	9%
COc1ccc(NC(=O)N(C)[C@H]2C[C@H]3c4[nH]c5ccc(-c6ccc(OC)cc6)cc5c4CCN3C[C@H]2[C@H](C)O)cc1	-78%	7.1µM*	?	-3%
Cc1cccc(NC(=O)Cn2c(=O)n(Cc3nc(-c4ccccc4)no3)c(=O)c3ccccc32)c1	/	-17%	-1%	/
CCn1c2ccccc2c2cc(CN3CCN(Cc4cc(OC)ccc4O)CC3)ccc21	-24%	?	-21%	12%
O=C(Cc1cccc(C(F)(F)F)c1)N1CCCC1	1%	0%	-1%	4%
COc1ccc(NC(=O)/C=C\C(=O)N(c2ccc(C(C)C)cc2)C(C(=O)NCc2ccco2)c2ccc(C)cc2)cc1 (stereo not drawn)	/	10µM*	-19%	/
O=C(N/N=C\c1ccc(COc2ccc([N+](=O)[O-])cc2)o1)c1ccc(Cl)cc1	-28%	?	-5%	-1%
CC(=O)N1CCc2c(sc3c2c(=O)n(-c2ccccc2)c(=O)n3CC(=O)Nc2ccccc2)C1	/	0%	0%	/
Cc1ccc(NC(=O)Cn2nnc3ccccc32)cc1	8.9µM*	-17%	-3%	14%
COc1c(C(CC(C)C)OC(C)=O)ccc2c1C(=O)OCc1cc(C)cc(O)c1O2 (stereo not drawn)	-39%	10µM*	-3%	4%
CCOC(=O)N/N=C/c1ccccc1F	10µM*	-10%	-10%	0%
CC12CCC(C(=O)Nc3nc4ccc(Br)cc4s3)(OC1=O)C2(C)C (stereo not drawn)	8.9µM*	?	6%	7%
CCN(CC)C(=S)SCC(=O)c1ccc(Br)cc1	13µM*	?	7%	3%
CCOC(=O)c1ccccc1NC(=O)N1CCc2c(sc(C)c2CC)C1c1ccccc1 (stereo not drawn)	/	-20%	-12%	/
O=C(c1ccc(F)cc1)C(CCCCCC(CN1CCOCC1)C(=O)c1ccc(F)cc1)CN1CCOCC1 (stereo not drawn)	-45%	10µM*	-15%	-1%
Cc1ccc(C(C)C)c(OCCNC(=O)c2cncc(Br)c2)c1	-32%	10µM*	26%	-3%
CN1CCN(C(=O)c2cc(COc3ccccc3)on2)[C@@H](c2ccccc2)C1	5µM*	?	6%	10%
CC(=O)c1ccc(NC(=O)c2cccc(S(=O)(=O)N3CCN(C)CC3)c2)cc1	11µM*	-17%	2%	10%
C[n+]1ccnc2ccccc21	-13%	/	/	/
COc1ccc(NC(=O)CSc2nc3ccccc3nc2N2CCC(C)CC2)cc1	/	2%	-9%	/
COc1ccc(S(=O)(=O)N(CC(=O)Nc2cc(C)ccc2OC)Cc2ccccc2)cc1	/	?	1%	/
Cc1ccccc1-c1nc2c3c(-c4ccccc4)c(-c4ccccc4)oc3ncn2n1	/	0%	9%	/
CN(C)c1cccc(C(=O)Nc2cccc(S(=O)(=O)NC3=NCCC3)c2)c1	4µM*	32%	7%	15%
O=S(=O)(c1ccc(-c2nc3ccccc3s2)cc1)N1CCCC1	2.5µM*	44%	-7%	-14%
CC(OC(=O)c1cc(S(=O)(=O)N2CCOCC2)ccc1F)C(=O)NCC1CCCCC1 (stereo not drawn)	-10%	-21%	6%	8%
C(=C\c1ccccc1)/C=N/N1CCN(Cc2ccccc2)CC1	11µM*	?	6%	14%
